Active and inactive are the calls of the source. Unless noted, no rule for the calls is given here.
Columns and labels:
[1] = A549 cell viability effects, profiling panel, calcein-AM fluorescence, 48 h, basal (AID 1162); details: higher = more signal; also: test concentration not given here
[2] = adipocyte viability effects, profiling panel, cell-based, 3T3-L1 adipocytes, calcein-AM fluorescence, 48 h, basal (AID 1163); details: 3T3-L1 adipocytes viability, higher = more signal; also: test concentration not given here
[3] = HepG2 cell viability effects, profiling panel, calcein-AM fluorescence, 48 h, basal (AID 1164); details: higher = more signal; also: test concentration not given here
[4] = MM1S cell viability effects, profiling panel, calcein-AM fluorescence, 48 h, basal (AID 1165); details: higher = more signal;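 also: viability of MM1S multiple myeloma cells under basal unstimulated conditions; test concentration not given here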
[5] = basal RPMI8226 viability, no added stimulus, profiling panel, cell-based, calcein-AM fluorescence, 48 h, PK04 Diversity Set (AID 1166); details: RPMI8226 myeloma viability, higher = more signal;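 also: cells grown under basal conditions without added stimulus; test concentration not given here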
[6] = basal HepG2 mitochondrial membrane potential changes, profiling panel, cell-based, JC-1 fluorescence, 24 h, 100 nL compound (AID 1167); details: higher = more signal; also: test concentration not given here
[7] = basal 3T3-L1 adipocyte mitochondrial potential changes, profiling panel, cell-based, JC-1 fluorescence, 3T3-L1 adipocytes, 24 h, 100 nL compound (AID 1168); details: JC-1 mitochondrial fluorescence, higher = more signal, called active from +8 up or from −8 down; also: test concentration not given here
[8] = basal RPMI8226 mitochondrial membrane potential changes, profiling panel, cell-based, JC-1 fluorescence, 24 h, 100 nL compound (AID 1169); details: RPMI8226 myeloma, JC-1 mitochondrial potential fluorescence, higher = more signal; also: test concentration not given here
[9] = basal MM1S mitochondrial membrane potential changes, profiling panel, cell-based, JC-1 fluorescence, 24 h, 100 nL compound (AID 1170); details: higher = more signal; also: test concentration not given here
[10] = A549 lung cancer cell viability effects, profiling panel, resazurin fluorescence, 24 h, PK04 Diversity Set (AID 1171); details: higher = more signal, called active from +8 up or from −8 down; also: test concentration not given here
[11] = HepG2 liver cancer cell viability effects, profiling panel, resazurin fluorescence, 24 h, PK04 Diversity Set (AID 1172); details: higher = more signal; also: test concentration not given here
[12] = basal S. cerevisiae growth modulation, no modifier, primary screen, OD600, strain BY4716, 24 h, basal condition (AID 1173); details: OD600, 24 h, higher = more signal, called active from +8 up or from −8 down
[13] = MM1S myeloma cell viability, profiling panel, resazurin fluorescence, basal, 24 h, PK04 Diversity Set (AID 1174); details: higher = more signal, called active from +8 up or from −8 down;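 also: MM1S multiple myeloma cell line; test concentration not given here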
[14] = target: Dihydroorotate dehydrogenase (quinone), mitochondrial (Plasmodium falciparum (isolate 3D7)) (UniProt Q08210); experiment: PfDHODH enzyme inhibitors, primary screen, biochemical, C-terminal His tag, absorbance 600 nm (AID 1175); details: DCIP absorbance 600 nm, higher = more signal, called active from +8 up or from −8 down;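 also: recombinant parasite enzyme with a five histidine tag at its C terminus; test concentration not given here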
Sequence of Dihydroorotate dehydrogenase (quinone), mitochondrial (Plasmodium falciparum (isolate 3D7)) (Q08210 whole entry, looked up): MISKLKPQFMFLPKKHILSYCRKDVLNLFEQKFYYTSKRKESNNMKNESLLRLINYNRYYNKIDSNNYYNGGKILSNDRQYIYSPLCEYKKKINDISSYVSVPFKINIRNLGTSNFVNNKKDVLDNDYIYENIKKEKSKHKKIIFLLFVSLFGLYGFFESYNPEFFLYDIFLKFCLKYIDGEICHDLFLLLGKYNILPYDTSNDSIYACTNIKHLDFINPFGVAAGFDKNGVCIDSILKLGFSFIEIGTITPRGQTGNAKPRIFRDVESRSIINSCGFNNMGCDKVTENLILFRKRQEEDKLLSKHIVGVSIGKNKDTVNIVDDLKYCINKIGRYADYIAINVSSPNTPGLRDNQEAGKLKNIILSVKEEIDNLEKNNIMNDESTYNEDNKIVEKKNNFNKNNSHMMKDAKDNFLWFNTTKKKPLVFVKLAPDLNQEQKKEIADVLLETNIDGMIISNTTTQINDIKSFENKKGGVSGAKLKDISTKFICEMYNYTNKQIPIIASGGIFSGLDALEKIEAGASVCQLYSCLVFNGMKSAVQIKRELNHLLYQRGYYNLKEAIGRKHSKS

[15] = P. aeruginosa biofilm formation inhibitors, primary screen, strain PAO1, LB-PBS medium, absorbance 600 nm (AID 1176); also: test concentration not given here; details: P. aeruginosa PAO1 growth/biofilm, A600, 12 h; higher = more signal
[16] = S. cerevisiae RM11-1a growth modifiers, primary screen, strain RM11-1a, OD600, basal, 24 h (AID 1177); details: OD600, 24 h, higher = more signal, called active from +8 up or from −8 down;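 also: cultures grown under basal conditions with no added stressor; test concentration not given here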
[17] = E. coli acrAB mutant growth effects, primary screen, E. coli filamentation inducers, strain DRC39, OD650, 24 h (AID 1178); details: higher = more signal, called active from +8 up or from −8 down;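 also: growth measured as culture turbidity by optical density at 650 nm; test concentration not given here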
[18] = E. coli acrAB mutant growth effects, primary screen, E. coli filamentation inducers, strain DRC39, OD650, 48 h (AID 1179);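 also: screen aims at cell division blockers that make cells filament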; details: E. coli DRC39 delta-acrAB growth, higher = more signal, called active from +8 up or from −8 down
[19] = RPMI8226 myeloma cell viability, profiling panel, resazurin fluorescence, basal, 24 h, PK04 Diversity Set (AID 1180); details: higher = more signal;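 also: RPMI8826 multiple myeloma cell line at 5000 cells per well; test concentration not given here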
[20] = target: E3 ubiquitin-protein ligase XIAP (Homo sapiens) (UniProt P98170); experiment: XIAP binders, primary screen, biophysical, small-molecule microarray, fluorescence 635 nm (AID 1181); details: small-molecule microarray binding, higher = more signal;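 also: score merges 667 nm emission and signal to noise over triplicate slides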
Sequence of E3 ubiquitin-protein ligase XIAP (Homo sapiens) (P98170 whole entry, looked up): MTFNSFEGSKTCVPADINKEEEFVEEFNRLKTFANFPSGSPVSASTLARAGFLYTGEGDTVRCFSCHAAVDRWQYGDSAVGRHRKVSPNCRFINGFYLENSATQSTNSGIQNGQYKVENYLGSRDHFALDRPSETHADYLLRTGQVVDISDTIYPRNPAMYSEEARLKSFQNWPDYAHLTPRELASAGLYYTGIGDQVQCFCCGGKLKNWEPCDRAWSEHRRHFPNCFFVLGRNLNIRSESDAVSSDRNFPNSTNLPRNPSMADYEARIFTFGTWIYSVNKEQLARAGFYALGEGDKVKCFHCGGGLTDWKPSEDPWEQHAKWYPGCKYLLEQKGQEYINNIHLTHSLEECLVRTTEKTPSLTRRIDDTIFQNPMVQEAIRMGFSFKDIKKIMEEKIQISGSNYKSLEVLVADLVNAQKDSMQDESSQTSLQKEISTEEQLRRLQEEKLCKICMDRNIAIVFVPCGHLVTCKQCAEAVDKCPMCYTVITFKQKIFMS

| SMILES | z-score [1] | z-score [2] | z-score [3] | z-score [4] | z-score [5] | z-score [6] | z-score [7] | z-score [8] | z-score [9] | z-score [10] | z-score [11] | z-score [12] | z-score [13] | composite z-score [14] | z-score [15] | z-score [16] | z-score [17] | z-score [18] | z-score [19] | composite z-score [20] |
| --- | --- | --- | --- | --- | --- | --- | --- | --- | --- | --- | --- | --- | --- | --- | --- | --- | --- | --- | --- | --- |
| COCCOC(=O)N1C(=O)[C@@]2(c3cc(C#CC4=CCCCC4)ccc31)[C@H](C(=O)Nc1nc3ccccc3s1)[C@H]1C(=O)O[C@H](c3ccccc3)[C@H](c3ccccc3)N1[C@@H]2c1ccc(OCCO)cc1 | -0.104 | 0.747 | 0.185 | -0.953 | -0.856 | -2.95 | 0.662 (inactive) | -0.583 | -1.12 | -0.309 (inactive) | 0.366 | 1.05 (inactive) | 0.295 (inactive) | 0.0498 (inactive) | 4.33 (inactive) | 2.51 (inactive) | -1.26 (inactive) | -2.09 (inactive) | -0.0984 | -0.106 |
| Cc1ccc(S[C@]2(C(=O)NCCN3CCOCC3)CC(=O)N(Cc3ccccc3)[C@@H]2c2ccc(CO)cc2I)cc1 | -0.242 | 1.1 | -0.705 | -2.08 | -2.5 | 0.119 | -0.688 (inactive) | -0.383 | -2.44 | 0.394 (inactive) | -0.396 | -3.23 (inactive) | -2.91 (inactive) | -4.58 (inactive) | 0.422 (inactive) | -1.71 (inactive) | 0.359 (inactive) | -0.46 (inactive) | -2.02 | -0.152 |
| COCCOC(=O)N1C(=O)[C@@]2(c3cc(C#CCNC(N)=O)ccc31)[C@H](C(=O)NC[C@H](O)c1ccccc1)[C@H]1C(=O)O[C@H](c3ccccc3)[C@H](c3ccccc3)N1[C@@H]2c1ccccc1OCCO | 1.22 | 0.504 | 0.829 | 0.837 | 0.676 | -0.523 | 0.749 (inactive) | -0.548 | -1.04 | -0.0062 (inactive) | -0.577 | 1.39 (inactive) | 0.796 (inactive) | 0.272 (inactive) | 2.62 (inactive) | 1.97 (inactive) | 1.01 (inactive) | 1.1 (inactive) | 0.952 | 0.108 |
| C=CCN(Cc1ccccc1)C(=O)C(c1cccs1)N(CCOCCO)C(=O)/C=C\C(=O)O (stereo not given) | 0.902 | 0.345 | 0.849 | 1.62 | 1 | -0.138 | 0.0415 (inactive) | 0.158 | -1.37 | -0.221 (inactive) | -0.393 | -1.1 (inactive) | 0.666 (inactive) | -1.37 (inactive) | 0.661 (inactive) | -0.947 (inactive) | 0.441 (inactive) | 1.05 (inactive) | 0.463 | 0.223 |
| C#CCN(CC=C(C)C)[C@H](CO)c1ccccc1 | -0.589 | 1.37 | -0.7 | 0.0539 | -1.2 | -1.16 | 0.27 (inactive) | -0.383 | 0.471 | -0.665 (inactive) | 0.0941 | -8.3 (active) | 0.101 (inactive) | -2.54 (inactive) | -0.635 (inactive) | -0.0386 (inactive) | -0.997 (inactive) | -1.3 (inactive) | -0.544 | -0.165 |
| COCCCNC(=O)[C@@]1(Cc2ccccc2N=[N+]=[N-])N=C(c2ccc(OCCCO)cc2)O[C@H]1c1ccccc1N=[N+]=[N-] | -1.84 | 0.954 | -1.37 | -1.88 | -3.69 | 1.77 | 0.221 (inactive) | -1.22 | -2.03 | -1.76 (inactive) | -0.993 | -0.181 (inactive) | -2.32 (inactive) | 1.21 (inactive) | 0.454 (inactive) | 1.83 (inactive) | 0.478 (inactive) | -0.607 (inactive) | -1.99 | 0.323 |
| NC(=O)[C@@H]1[C@H]2C(=O)O[C@H](c3ccccc3)[C@H](c3ccccc3)N2[C@H](c2ccc(O)cc2)[C@@]12C(=O)Nc1ccc(C#CC3(O)CCCCCC3)cc12 | 0.735 | -0.0487 | 0.338 | -1.44 | -0.482 | -0.717 | -0.928 (inactive) | -0.566 | -0.0259 | 0.399 (inactive) | -0.0265 | -1.32 (inactive) | 0.475 (inactive) | -0.387 (inactive) | 0.654 (inactive) | 0.591 (inactive) | -0.84 (inactive) | -0.184 (inactive) | -0.49 | -0.113 |
| C=C/C=C/[C@H]1C(=C)CN([C@@H](Cc2ccccc2)C(=O)OC)[C@@H]1[C@H](O)Cc1ccccc1 | -0.0859 | -0.178 | -0.0232 | -2.2 | -1.52 | -1.06 | -0.882 (inactive) | -0.317 | 0.165 | -0.138 (inactive) | 0.28 | -1.91 (inactive) | 0.883 (inactive) | -1.09 (inactive) | 0.531 (inactive) | -0.609 (inactive) | 0.701 (inactive) | 0.595 (inactive) | 0.73 | 0.643 |
| C#CCNC(=O)[C@H](Cc1ccccc1)NC(=O)CCC(=O)O | -0.281 | -0.405 | 0.0694 | 0.527 | 0.0189 | -0.821 | -0.536 (inactive) | 0.539 | -0.97 | -0.119 (inactive) | -0.487 | -0.734 (inactive) | -0.135 (inactive) | 0.139 (inactive) | 0.927 (inactive) | -0.051 (inactive) | -0.306 (inactive) | -0.125 (inactive) | -1.28 | -0.239 |
| CCCC=C(CCC)[C@@H](NS(=O)(=O)c1cccs1)c1ccc(C(=O)OC)cc1 | -3.9 | 0.532 | -5.36 | -3.33 | -4.74 | -4.43 | 1.24 (inactive) | -0.819 | -2.8 | 4.56 (inactive) | -0.395 | 0.91 (inactive) | 1.18 (inactive) | 0.335 (inactive) | 0.535 (inactive) | 1.59 (inactive) | 0.588 (inactive) | -0.424 (inactive) | -5.85 | 0.0248 |
| CN1C(=O)C2C=CC(C(O)c3cccs3)N(Nc3ccccc3)C2C1=O (stereo not given) | -0.439 | -0.612 | -0.436 | -1.64 | -0.535 | -0.693 | -0.841 (inactive) | -0.0836 | -0.528 | -0.654 (inactive) | -0.698 | 0.702 (inactive) | -0.861 (inactive) | -0.607 (inactive) | 0.847 (inactive) | -0.0337 (inactive) | -0.947 (inactive) | -0.724 (inactive) | -1.15 | 0.311 |
| CC(C)C[C@@H]1NC(=O)[C@@H]2C[C@H](C(=O)NCCCCCN)[C@H](c3cccc(OCCO)c3)N2C1=O | 0.938 | 0.624 | 1.89 | 0.767 | 1.26 | 1.75 | 0.00134 (inactive) | -0.71 | -0.495 | -0.217 (inactive) | -0.573 | -1.22 (inactive) | 0.522 (inactive) | -1.78 (inactive) | 0.792 (inactive) | -2.75 (inactive) | 1.06 (inactive) | 1.75 (inactive) | 0.465 | 0.0337 |
| COCCOC(=O)N1C(=O)[C@@]2(c3cc(C#CCCO)ccc31)[C@H](C(=O)N1CCc3cc(OC)c(OC)cc3C1)[C@H]1C(=O)O[C@H](c3ccccc3)[C@H](c3ccccc3)N1[C@@H]2c1ccc(O)cc1 | -0.235 | 0.0133 | 2.58 | 0.587 | 0.245 | -0.404 | 0.0353 (inactive) | -0.385 | -0.546 | -0.689 (inactive) | 0.0444 | -0.253 (inactive) | -0.419 (inactive) | -0.268 (inactive) | 0.875 (inactive) | 2.12 (inactive) | 0.316 (inactive) | 0.884 (inactive) | -0.368 | -0.0812 |
| COC(=O)[C@@]1(Cc2ccc(F)cc2)[C@H]2c3cc(C(=O)N4CCCC4)n(Cc4cc(C)n(C)n4)c3C[C@H]2CN1C(=O)c1ccccc1 | -0.553 | -0.0099 | 0.499 | -0.391 | -0.382 | 2.16 | -1.13 (inactive) | -0.0438 | -0.461 | -0.156 (inactive) | -0.945 | 0.603 (inactive) | -0.642 (inactive) | -0.468 (inactive) | 0.964 (inactive) | 0.279 (inactive) | -0.375 (inactive) | -0.459 (inactive) | -1.51 | 0.17 |

— PubChem BioAssay
